Vaccinia mCherry – vaccinia inhibition (mCherry reporter). Vaccinia virus mCherry reporter infection, fluorescence. AID 720579. Potency, µM (doses to about 36.5 µM), for inactives: at the top dose activity change, negative = inhibition, hits mostly inhibitors. 310,000 compounds, 0.63% hits; calls by dose curve; tested in A549 cells; also: potency is read from the fitted curve at half-maximal effect; % is scaled to controls: 0 for no effect and ±100 for the full control effect; nearly all actives have a fitted effect of over 35% in size
Vaccinia Venus – vaccinia inhibition (Venus reporter); Vaccinia virus Venus reporter expression, fluorescence; Potency, µM (doses to about 36.5 µM), without a hit: top-dose activity change, negative = inhibition, most hits filed as inhibitors; 330,000 compounds, 0.46% hits; AID 720580; calls by dose curve; tested in A549 cells; also: potency is read from the fitted curve at half-maximal effect; % is scaled to controls: 0 for no effect and ±100 for the full control effect; nearly all actives have a fitted effect of over 30% in size
MARV entry inh – Marburg virus entry inhibition; 300,000 compounds, 1.8% hits; Potency, µM (highest dose often 37.8 µM), without a hit: at the top dose activity change, negative = inhibition, actives largely listed as inhibitors; Marburg virus pseudotyped entry inhibition, cell reporter; calls by dose curve; tested in HEK293 cells; also: potency is read from the fitted curve at half-maximal effect; % is scaled to controls: 0 for no effect and ±100 for the full control effect
Shiga inhibitor – blocks Shiga toxin action in Vero cells | Vero cells, Shiga toxin protein synthesis inhibition reporter | inhibition, % at 38.7 µM | 290,000 compounds, 9.2% hits | AID 2315; in the data active = inhibition mostly above about 28%, no sharp cut-off; inactive = mostly below about 43%; also: 0% is about no effect
LASV entry inh – blocks Lassa virus binding to or entry into cells; AID 540256; 300,000 compounds, 1.2% hits; Potency, µM (highest dose often 37.9 µM), inactives show at the top dose activity change, negative = inhibition, actives largely listed as inhibitors; Lassa virus pseudotype entry inhibition, cell reporter; calls by dose curve; tested in HEK293 cells; also: potency is read from the fitted curve at half-maximal effect; % is scaled to controls: 0 for no effect and ±100 for the full control effect; nearly all actives have a fitted effect of over 50% in size
Cycloheximide cs – counter-screen for Shiga toxin inhibitors: cycloheximide protein synthesis inhibition | max response, % | 300,000 compounds, 12% hits | cell reporter, cycloheximide protein synthesis inhibition counterscreen; in the data active = max response mostly above about 13%, no sharp cut-off; inactive = mostly below about 14%; also: read at 38.3 µM for the half of the compounds with a filed dose; 0% is about no effect
* marks the source's active call; other numbers are inactive results; i = inactive; u = inconclusive; x = no result shown; [ ] = another dose, or the depositor's remark. The entries come from a sample that favours hits as a whole.

SMILES	Vaccinia mCherry	Vaccinia Venus	MARV entry inh	Shiga inhibitor	LASV entry inh	Cycloheximide cs
CCOc1ccc(C(=O)Nc2c(C)nc(Nc3ccccc3)nc2Nc2ccccc2)cc1OCC	-23%	-20%	u	x	-23%[46.1 µM]	x
COc1cc(C2Nc3ccccc3C(=O)N2c2ccc(Cl)cc2)c(Cl)cc1OCC(=O)O (stereo not given)	-4%	-4%	u	71*	29%	54*
Cc1ccccc1C(=O)N1CCN(c2ccc(NC(=O)c3ccco3)cc2Cl)CC1	u	u	u	-3	10µM*	4
Cc1cc(F)ccc1NC(=O)c1sc2nc(-c3cccs3)ccc2c1N	-20%	-12%	4%[46.1 µM]	x	20%[46.1 µM]	x
CN(c1cccc(Cl)c1)S(=O)(=O)c1cccc(C(=O)Nc2ccc3c(c2)CCC3)c1	-10%	-25%	2.2µM*	47*	u	30*
COc1cccc(C(=O)Nc2ccc(NC(=O)c3ccco3)c(Cl)c2)c1	-22%	-18%	2%[46.1 µM]	64*	2%	30*
CSc1ccc(CCNC(=O)c2ccc(-c3nc(COc4ccccc4)c(C)o3)cc2)cc1	4%	-11%	x	x	2%[46.1 µM]	x
Cc1ccc2[nH]c(CSc3nnc(NC(=O)COc4ccccc4F)s3)cc(=O)c2c1	-6%	4%	x	x	u	x
C/C(=C\c1ccc(N)cc1)c1nc2ccccc2[nH]1	x	x	x	61*	x	49*
CCOc1ccc(N2C(=O)CN(CC(=O)OC)C2=S)cc1	i	-8%	16%[46.1 µM]	-25	-1%[46.1 µM]	-4
CCNC(=O)c1ccc(NC(=O)N2CCCCc3ccccc32)cc1	-10%	-10%	x	x	-2%[46.1 µM]	x
Cc1ccsc1C(=O)N(Cc1cc2ccc(F)cc2nc1N1CCC(O)CC1)CC1CCCO1 (stereo not given)	-7%	5%	x	x	x	x
COc1ccccc1/C=N/NC(=O)c1ccccc1Cl	-2%	-1%	7%[46.1 µM]	3	5%	15
Cn1cc(SCC(=O)NCC2CCCO2)c2ccccc21 (stereo not given)	-26%	-4%	x	-6	x	-1
COc1ccc(CCNC(=O)Cc2cc(OC)c(OC)cc2Br)cc1OC	-13%	3%	-18%[46.1 µM]	20	19%[46.1 µM]	16*
COc1cccc(C=NN2CCCCCC2)c1OC	u	3%	u	x	-2%[46.1 µM]	x
CC1CCCN(C(=O)CSc2cnc3ccccc3n2)C1 (stereo not given)	x	x	11%	111*	-26%	58*
Cc1ccc(-c2nc(C)c(CCNC(=O)c3ccccc3Br)s2)cc1	-22%	-21%	x	x	u	x
COCCNC(=O)c1cc(-c2ccccc2OC)on1	3%	-16%	x	131	x	17*
Cc1ccc(-n2c(C)cc(/C=N/NC(N)=S)c2C)cc1	u	u	u	-12	u	19*
CCOC(=O)c1cnc(SC2CCc3ccccc3C2=O)nc1N (stereo not given)	x	x	-1%	71*	-5%	33*
Cc1cc(C)c2c(N)c(C(=O)NC3CC3)sc2n1	x	-21%	6%	15	0%	13
O=C(Cn1ccc2cc(S(=O)(=O)N3CCCCC3)ccc21)NCc1ccccc1F	u	-11%	u	9	u	8
CCCNC(=O)C1CC(=O)N(c2ccc(OCc3ccc(Cl)cc3)cc2)C1 (stereo not given)	-4%	u	u	x	u	27*
COc1ccc2c(CNC3CCCC3)c(C(=O)O)n(Cc3ccccc3C)c2c1	-6%	-5%	x	x	-17%[46.1 µM]	x
SMILES	Vaccinia mCherry	Vaccinia Venus	MARV entry inh	Shiga inhibitor	LASV entry inh	Cycloheximide cs
Nc1ccccc1NC1=CC(=O)CC(c2ccco2)C1 (stereo not given)	x	-28%	-2%	72*	3%	47*
CC(NC(=O)c1ccccc1)c1nc2ccccc2n1Cc1ccccc1F (stereo not given)	x	x	x	-5	x	7
CCNc1ccc(N=Nc2c(C)n(C)n(-c3ccccc3)c2=O)cc1	-12%	-15%	u	40	26%	21*
CCOC(=O)c1cnc2c(C(F)(F)F)cccc2c1Nc1cccc(C(=O)OC)c1	-11%	2%	6%[46.1 µM]	x	23%[46.1 µM]	x
Cc1cccc(N2CCN(Cc3nc(-c4ccccc4Cl)oc3C)CC2)n1	-5%	-11%	u	-2	-15%[46.1 µM]	-1
Cc1cccc(NC(=O)c2ccc(COc3ccccc3)o2)n1	i	-5%	0%[46.1 µM]	40*	-12%[46.1 µM]	16*
BrCCOCCOc1ccc2ccccc2c1	-14%	-6%	-4%	26	9%	65*
O=C(NCc1ccc(F)cc1F)c1cc(COc2c(F)cccc2F)on1	i	-8%	2%	10	-30%	7
CC(=O)Nc1ccc(N/C=C/C(=O)c2ccco2)cc1	x	u	5%	76*	-9%	59*
Cc1cnc(-n2ncc(C(=O)N(CCO)C(C)C)c2-c2cccs2)nc1-c1ccc(F)cc1	-18%	-16%	x	x	x	x
O=Cc1c(NCc2ccco2)nc2ccccn2c1=O	-2%	3%	20%[46.1 µM]	24	0%	16*
CCOc1ccc(NC(=O)Nc2cccc(C(=O)O)c2)cc1	-15%	-18%	u	-11	u	-1
Cc1nn(CC(=O)NCc2ccccc2Cl)c(=O)c2cccn12	-12%	-10%	-14%[46.1 µM]	x	3%[46.1 µM]	x
CC(=O)Nc1ccc(OS(=O)(=O)c2ccc(C(C)(C)C)cc2)cc1	x	x	x	34	x	12*
O=C(Nc1cccc(C(=O)O)c1)Nc1cccc2ccccc12	-2%	-4%	u	29	u	21*
CCN(CC)S(=O)(=O)c1ccc(NC(=O)CN(c2ccccc2)S(=O)(=O)N(C)C)cc1	-11%	-1%	-6%[46.1 µM]	x	u	x
CCN(CC)C(=S)SCC(=O)Nc1ccc(F)cc1	-18%	-22%	u	12	u	14
O=C(CSc1nc2ccccc2o1)N/N=C/c1ccc(C(=O)O)cc1	u	-11%	8%[46.1 µM]	20	-5%	6
CCOC(=O)C1=C(c2ccccc2)NC(SCC(=O)Nc2ccccc2C)=C(C#N)[C@@H]1c1ccco1	x	x	23µM*	x	x	x
O=C(COc1cccc2c1CCN(Cc1ccc(Br)cc1)C2=O)N1CCOCC1	-9%	-10%	u	24	u	-5
COc1ccc(NC(=S)NC(=O)C2CCC2)cc1	x	x	x	43*	x	40*
N#C/C(=C(/O)c1ccco1)c1nc2ccccc2s1	-18%	-16%	u	66*	14%	38*
Cc1ccc(-c2ccc(SCC(=O)NCC3CCCO3)nn2)cc1 (stereo not given)	i	-11%	3%[46.1 µM]	36	-12%	16
Cc1cc(COc2ccccc2OCc2cc(C)no2)on1	x	x	26%	-2	2%	0
N#CCc1nc(CSc2nc3ccccc3s2)cs1	-9%	-4%	1%	87*	24%	58*
SMILES	Vaccinia mCherry	Vaccinia Venus	MARV entry inh	Shiga inhibitor	LASV entry inh	Cycloheximide cs
CC(C)(C)c1nc2ccc([N+](=O)[O-])cc2[nH]1	-23%	-11%	-7%[46.1 µM]	20	u	-4
CCC(=NC1CC1)c1c(O)n(C2CCCCC2)c(=O)[nH]c1=O	-13%	-12%	6%	13	-49%	10
CCn1c(=NC(=O)c2ccco2)sc2cccc(F)c21	9%	-18%	x	101*	x	34*
COc1ccc(-c2cc(=O)c3ccccc3o2)cc1	i	0%	x	52*	x	19*
Cn1c(=O)c(-c2cc(Br)ccc2N)nc2ccccc21	x	u	28%	60	13%	33*
CCOc1ccc(NC(=S)c2ccc3ccccc3n2)cc1	x	x	x	38*	x	24*

Compound activity deposited in PubChem BioAssay by National Center for Advancing Translational Sciences (NCATS).
